38 molecules from PubChem BioAssay (NCATS) can be followed below.

Several values for one entry are separate records, joined by “and”; a condition that tells them apart may be missing. Equal values may be shown once. Results filed as inconclusive are left out. Activity calls are given as the source filed them. Unless noted, the call rests on the fitted dose curve.

The first test deals with Phospholipid hydroperoxide glutathione peroxidase GPX4 (Homo sapiens) (UniProt P36969). Nature of the test: Primary qHTS Assay for Inhibitors of Recombinant Selenoprotein Glutathione Peroxidase 4 (GPX4) (AID 1845192; active means well fitted inhibition curve with a large enough effect; further: nearly all actives have a fitted effect of over 65% in size; further: potency means the concentration at half of the fitted maximal effect; on activity change, negative = inhibition: on the % scale 0 is the no-effect control and ±100 the full control effect). Particulars: recombinant GPX4, GR-coupled NADPH fluorescence, 15 min; series mostly up to 50 µM; activity change, negative = inhibition: at the top concentration. An outline of the steps: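 NADPH consumption, followed by fluorescence at 340/450 nm between 0 and 15 min, reports GPX4 activity via coupled glutathione reductase (100 nM). Enzyme 200 nM was pre-exposed to compound 30 min; 0.5 mM cumene hydroperoxide and 1 mM GSH served as substrates.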
Chain of Phospholipid hydroperoxide glutathione peroxidase GPX4 (Homo sapiens) (P36969 whole entry, looked up): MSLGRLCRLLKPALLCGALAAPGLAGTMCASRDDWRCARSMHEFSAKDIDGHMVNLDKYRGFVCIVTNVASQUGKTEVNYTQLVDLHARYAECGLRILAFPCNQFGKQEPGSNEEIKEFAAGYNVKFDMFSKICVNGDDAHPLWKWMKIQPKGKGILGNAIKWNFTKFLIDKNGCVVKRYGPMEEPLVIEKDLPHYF
For `COc1cccc(-c2c(C)n(Cc3c(F)cccc3C(F)(F)F)c(=O)n(C[C@H](NCCCC(=O)O)c3ccccc3)c2=O)c1F`, the Potency entry is “inactive”. Consider `N=C(N)c1ccc2nc(-c3cc(CC(=O)N[C@@H](CC(=O)O)C(=O)O)cc(-c4cc(S(N)(=O)=O)ccc4O)c3O)[nH]c2c1`, for which the “activity change, negative = inhibition” value is 1.44% (inactive). Take `C[C@H](Nc1nc(N[C@H](C)C(F)(F)F)nc(-c2cccc(Cl)n2)n1)C(F)(F)F`: the outcome was inactive. On to `N#Cc1ccnc(N2C(=O)CC[C@H]2C(=O)N(c2cncc(F)c2)C(C(=O)NC2CC(F)(F)C2)c2ccccc2Cl)c1` (some centres undefined), for which the “activity change, negative = inhibition” value is -11.1% (inactive). Consider `COc1cc(C)[nH]c(=O)c1CN1CCc2c(Cl)cc([C@H](OC)C3COC3)c(Cl)c2C1=O`, for which the outcome was inactive.

With `COC1CCC(N2C(=O)CNc3ncc(-c4ccc(C(C)(C)O)nc4)nc32)CC1` (centres undefined), the Potency was 3.21 µM (active). For `Cn1cc(-c2nc(N[C@@H]3CCCC[C@@H]3N)c(F)c3c2C(=O)NC3)cn1`, the outcome is “inactive [at 4.52 µM]”. Consider `Cc1[nH]cnc1CN1CCN(C(=O)N[C@@H](CC(C)C)C(=O)O)[C@@H](Cc2ccccc2)C1=O`, for which the “activity change, negative = inhibition” value was 3.84% (inactive). On the same count and under the same terms, the value for `Cc1nc(NC(=O)N2CCC[C@H]2C(N)=O)sc1-c1csc(C(C)(C)C)n1` was -3.87% (inactive). `CC(C)n1c(=O)cc(N[C@@H](C)c2ccccc2)[nH]c1=O`: the outcome was inactive. With `CSC[C@H]1CN(Cc2c[nH]c3c(N)ncnc23)C[C@@H]1O`, the outcome was inactive. Regarding `C=CC(=O)Nc1cccc(Oc2nc(Nc3ccc(N4CCN(C)CC4)c(F)c3)nc3[nH]ccc23)c1`, the “activity change, negative = inhibition” value was -6.7% (inactive).

On to `COCCOC(=O)N1CCN(S(=O)(=O)c2cc(F)c(Oc3ccc(Cl)cc3)c(F)c2)C(C(=O)NO)C1` (centres undefined), for which the “activity change, negative = inhibition” value was -5.55% (inactive). Same read-out and setting: the result for `COc1nc(N)nc2c1ncn2C1OC(CO)C(O)C1O` (centres undefined) reads -3.52% (inactive); that for `COc1ccc(COc2ccc(Cc3cnc(N)nc3N)cc2OC)cc1`, 2.35% (inactive); that for `CCOC(=O)N[C@@H]1CC[C@@H]2[C@@H](C1)C[C@H]1C(=O)O[C@H](C)[C@H]1[C@H]2/C=C/c1ccc(-c2cccc(F)c2)cn1`, -21.7% (inactive).

System in a further test: not listed separately
The test can be described thus: qHTS drug screen for cell cycle checkpoint inhibitors in PARPi-resistant BRCA-mutant ovarian cancer cell lines. (AID 1963452). The conditions noted are these: PEO1/OlaR viability, CellTiter-Glo luminescence, 96 h; active compounds read low. The method in brief: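 PEO1, PEO4 and PEO1/OlaR ovarian cancer cells, 600 per well, exposed 96 h at 37C to a dilution series. Viability read by CellTiter-Glo luminescence, normalized to DMSO and empty wells; activity summarized as Z-AUC.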
In the case of `COc1cccc(-c2c(C)n(Cc3c(F)cccc3C(F)(F)F)c(=O)n(C[C@H](NCCCC(=O)O)c3ccccc3)c2=O)c1F`, the Z-AUC is 1.28 (inactive) and 1.27 (inactive). With `C=C1C[C@H]2C=Nc3cc(OCCCOc4cc5c(cc4OC)C(=O)N4CC(=C)C[C@H]4C=N5)c(OC)cc3C(=O)N2C1`, the Z-AUC is 1.4 (inactive).

Turning to `O=C(O)CCNc1cc(N2CCc3ccccc3CC2)nc(-c2cccnc2)n1`, the Z-AUC was 1.21 (inactive). Regarding `CN1CCN(C(=O)c2ccc(-c3ccc4c(C=O)c(O)ccc4c3)s2)CC1`, the Z-AUC was 1.23 (inactive).

Take `N=C(N)c1ccc2nc(-c3cc(CC(=O)N[C@@H](CC(=O)O)C(=O)O)cc(-c4cc(S(N)(=O)=O)ccc4O)c3O)[nH]c2c1`: the Z-AUC is -0.76 (inactive). Still for that read-out and setting: the result for `C[C@H](Nc1nc(N[C@H](C)C(F)(F)F)nc(-c2cccc(Cl)n2)n1)C(F)(F)F` reads -0.138 (inactive); that for `O=C1OC(COc2ccccc2[N+](=O)[O-])CC1Cc1ccccc1` (centres undefined), -0.926 (inactive). The same measure, in the same setting: the value for `COc1cc2c(cc1OC)CN(CCc1ccc(-n3nnc(-c4cc(OC)c(OC)cc4NC(=O)c4cc(=O)c5ccccc5o4)n3)cc1)CC2` was 2.8 (inactive); that for `COCCNc1cc(NC(=O)N2CCCc3cc(CN4CCN(C)CC4=O)c(C=O)nc32)ncc1C#N` was 0.715 (inactive). For `N#Cc1ccnc(N2C(=O)CC[C@H]2C(=O)N(c2cncc(F)c2)C(C(=O)NC2CC(F)(F)C2)c2ccccc2Cl)c1` (some centres undefined), the Z-AUC was 1.6 (inactive). On the same count and under the same terms, the value for `CC1(N)CCN(c2cnc(-c3cccc(Cl)c3Cl)c(N)n2)CC1` was -0.468 (inactive).

`O=C(O)C[C@H]1CCc2c1[nH]c1ccc(OCc3ccc(C4CCCC4)c(C(F)(F)F)c3)cc21`: the Z-AUC is 1.56 (inactive). Still for that read-out and setting: the value for `CCOc1ccc(Cc2cc([C@@H]3O[C@H](CO)[C@@H](O)[C@H](O)[C@H]3O)ccc2Cl)cc1` was 1.26 (inactive); that for `COc1cc(C)[nH]c(=O)c1CN1CCc2c(Cl)cc([C@H](OC)C3COC3)c(Cl)c2C1=O` was 1.05 (inactive). Same read-out and setting: the value for `CC1(C)OC2=C(C(=O)c3ccccc3C2=O)[C@H](NCc2ccccc2)[C@@H]1O` was 0.63 (inactive). Regarding `CN[C@@H](C)C(=O)N[C@H](C(=O)N1CCC[C@H]1C(=O)Nc1sc(-c2ncco2)nc1-c1ccccc1)C1CCCCC1`, the Z-AUC was 1.87 (inactive). On the same count and under the same terms, the value for `O=C(O)c1ccccc1-c1ccc(/C=c2\sc3nc4cc(Br)cnc4n3c2=O)o1` was -0.492 (inactive); that for `O=C(/C=C/c1ccc(/C=C/C(=O)Nc2ccc(C3=NCCN3)cc2)cc1)Nc1ccc(C2=NCCN2)cc1` was 0.122 (inactive). Still for that read-out and setting: the result for `Cc1c(NC(=O)c2cc(C(N)=O)nc3cc(F)ccc23)c(C(F)(F)F)nn1Cc1ccc(C(C)(C)C)cc1` reads -0.453 (inactive). In the case of `COC1CCC(N2C(=O)CNc3ncc(-c4ccc(C(C)(C)O)nc4)nc32)CC1` (centres undefined), the Z-AUC was 1.16 (inactive). On the same count and under the same terms, the result for `Cc1c(-c2c(-c3ccc(F)o3)sc3ncnc(O[C@@H](Cc4ccccc4OCc4ccnn4CC(F)(F)F)C(=O)O)c23)ccc(OCCN2CCN(C)CC2)c1Cl` reads 0.0867 (inactive).

On to `Cn1cc(-c2nc(N[C@@H]3CCCC[C@@H]3N)c(F)c3c2C(=O)NC3)cn1`, for which the Z-AUC was 0.172 (inactive). As to `O=C1NC(=O)/C(=C\c2ccc(-c3ccc(F)cc3)o2)S1`, the Z-AUC was 0.0775 (inactive). Same read-out and setting: the result for `CONC(=O)Nc1ccc(-c2sc3c(c2CN(C)Cc2ccccc2)c(=O)n(-c2ccccc2)c(=O)n3Cc2c(F)cccc2F)cc1` reads -0.608 (inactive); that for `Cc1[nH]cnc1CN1CCN(C(=O)N[C@@H](CC(C)C)C(=O)O)[C@@H](Cc2ccccc2)C1=O`, -0.059 (inactive); that for `O=C(O)CNC(=O)c1nc(Cl)c2ccccc2c1O`, -0.321 (inactive). `CC(C)(O)c1coc(S(=O)(=O)NC(=O)Nc2c3c(cc4c2CCC4)CCC3)c1`: the Z-AUC was -0.755 (inactive). On the same count and under the same terms, the value for `Cc1nc(NC(=O)N2CCC[C@H]2C(N)=O)sc1-c1csc(C(C)(C)C)n1` was 0.111 (inactive); that for `CC(C)[C@H]1C(=O)N[C@@H](CCCN=C(N)N)C(=O)NCC(=O)N[C@@H](CC(=O)O)C(=O)N[C@H](Cc2ccccc2)C(=O)N1C` was -1.37 (inactive). On the same count and under the same terms, the value for `CC(C)n1c(=O)cc(N[C@@H](C)c2ccccc2)[nH]c1=O` was -0.0266 (inactive). Same read-out and setting: the value for `CSC[C@H]1CN(Cc2c[nH]c3c(N)ncnc23)C[C@@H]1O` was 1.09 (inactive); that for `C=CC(=O)Nc1cccc(Oc2nc(Nc3ccc(N4CCN(C)CC4)c(F)c3)nc3[nH]ccc23)c1` was -1.38 (inactive); that for `COCCOC(=O)N1CCN(S(=O)(=O)c2cc(F)c(Oc3ccc(Cl)cc3)c(F)c2)C(C(=O)NO)C1` (centres undefined) was -1.01 (inactive). In the case of `COc1nc(N)nc2c1ncn2C1OC(CO)C(O)C1O` (centres undefined), the Z-AUC was -0.613 (inactive). Still for that read-out and setting: the result for `COc1ccc(COc2ccc(Cc3cnc(N)nc3N)cc2OC)cc1` reads 0.614 (inactive); that for `CCOC(=O)N[C@@H]1CC[C@@H]2[C@@H](C1)C[C@H]1C(=O)O[C@H](C)[C@H]1[C@H]2/C=C/c1ccc(-c2cccc(F)c2)cn1`, 0.314 (inactive); that for `O=C(NO)c1ccc(C2=Nc3ccccc3Oc3ccccc32)cc1`, -0.476 (inactive).

`O=C1CC(c2c[nH]c3ccc(F)cc23)C(=O)N1` (centres undefined): the Z-AUC was 0.488 (inactive).
